Reference: PubChem BioAssay (NCI)
About 83,000 compounds went through this panel and 20% of them were active in at least one assay; those are over-represented in the sample as a whole.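 Compound tested at a single concentration for 48 hours in 96-well plates; a percent growth value below 10 was scored as active.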 Values without a mark were called inactive. The source made the active and inactive calls.

Tests used:
Assay in all cases: NCI-60 one-dose screen, 48 h (100 = growth as untreated, 0 = no growth, -100 = all killed)
Details in all cases: 10 µM unless noted
NCI-H23 lung = system: NCI-H23 lung
NCI-H226 lung = system: NCI-H226 lung
NCI-H322M lung = system: NCI-H322M lung
HOP-62 NSCLC = system: HOP-62 NSCLC
NCI-H460 lung = system: NCI-H460 lung
HOP-92 NSCLC = system: HOP-92 NSCLC
NCI-H522 lung = system: NCI-H522 lung
A549/ATCC NSCLC = system: A549/ATCC NSCLC
786-0 renal = system: 786-0 renal
COLO 205 colon = system: COLO 205 colon

SMILES | growth (NCI-H23 lung) | growth (NCI-H226 lung) | growth (NCI-H322M lung) | growth (HOP-62 NSCLC) | growth (NCI-H460 lung) | growth (HOP-92 NSCLC) | growth (NCI-H522 lung) | growth (A549/ATCC NSCLC) | growth (786-0 renal) | growth (COLO 205 colon)
Cc1cc(=O)oc2c1ccc1oc(C#N)c(C)c12 | 97.9% | 107% | 98.9% | 103% | 108% | 82% | 102% | 99.8% | 84.9% | 121%
N#Cc1c(-c2ccccn2)[nH]c(=S)[nH]c1=O | 106% | 103% | 97% | 99.9% | 108% | 93.6% | 88.9% | 98% | 92.2% | 110%
CCCCCCCCCCCCCCCCCC1=NCCN1CCOC1=C(Cl)C(=O)c2ccccc2C1=O | 79.4% | 100% | 80.5% | 82.6% | 98.3% | 46.4% | 13.8% | 95.3% | 98.3% | 41.2%
NNC(=O)c1nc(N)n(-c2ccc(S(N)(=O)=O)cc2)n1 | 97.2% | 98.7% | 97.3% | 90.6% | 105% | 74.2% | 80.3% | 97.1% | 95.7% | 103%
COc1ccc(-c2cc(-c3cc(OC)ccc3OC)nc(SCC(=O)c3ccccc3)c2C#N)cc1 | 92.7% | 84.4% | 103% | 89.9% | 102% | 92.3% | 79% | 92.7% | 109% | 97.8%
COc1cccc(-c2nn(-c3ccccc3)cc2-c2ccnc(NCCCNC(=O)c3cccc(C(F)(F)F)c3)c2)c1 | 27.3% | 13.3% | 75.3% | 48.3% | 23.4% | 9.4% (active) | 0.301% (active) | 8.6% (active) | 29.8% | 9.99% (active)
O=C1/C(=C/c2ccc(F)cc2)C=C(c2ccccc2)N1CCc1ccccc1 | 70.8% | 51.9% | 65.6% | -3.68% (active) | 61.3% | 7.45% (active) | 42.9% | 40.8% | 27.6% | 71.9%
O=C(Nc1ccc(Nc2ccncc2)cc1)c1ccc(C(=O)Nc2ccc(Nc3ccncc3)cc2)cc1 | 59.2% | 68.8% | 71.9% | 82.1% | 88.2% | 28.9% | 47.4% | 69.5% | 84.5% | 27.7%
COc1ccc2c(c1)CCCN2c1c2ccccc2nc2ccccc12 | 15.8% | 12.6% | 45.9% | 33.2% | 6.18% (active) | 12.4% | -0.944% (active) | 18.5% | 28.9% | -16.8% (active)
O=c1[nH][n+](-c2ccc(Cl)cc2)no1 | 91.6% | 87.2% | 75.6% | 82.7% | 44.1% | 95.1% | 59.2% | 62.1% | 61.2% | 77.9%
Cc1cccc(NC(=O)N/C(N)=N/c2nc(C)c(C)s2)c1 | 61.9% | 71.3% | 82.7% | 55.3% | 20.2% | 67.5% | 24.2% | 42.6% | 83.1% | 36%
O=C1/C(=C2/C=Nc3ccccc32)N(O)c2ccccc21 | 56.8% | 77% | 108% | 95.6% | 91.4% | 124% | 57.1% | 94.2% | 104% | 104%
CNc1ccc(NC)c2c1C(=O)c1ccccc1C2=O | 70.1% | 79.1% | 84% | 87% | 91% | 78.3% | 97.1% | 100% | 92.1% | 108%
COc1cccc(-c2nn(-c3ccccc3)cc2-c2ccnc(NCCNC(=O)Nc3ccc(Cl)c(Cl)c3)c2)c1 | 19.7% | 50.5% | 48.1% | 5.85% (active) | 2.74% (active) | -1.01% (active) | -14.9% (active) | -18.3% (active) | -41.1% (active) | -37.4% (active)
Cc1ccc(S(=O)(=O)Oc2cc(OS(=O)(=O)c3ccc(C)cc3)cc(OS(=O)(=O)c3ccc(C)cc3)c2)cc1 | 98.9% | 101% | 140% | 101% | 100% | 72.1% | 80.8% | 97.5% | 101% | 114%
NC[C@H](O)c1ccc(O)c(O)c1 | 98.8% | 109% | 110% | 105% | 103% | 65.8% | 102% | 109% | 108% | 109%
COc1ccc(N2CCN(c3nc(-c4cc(OC)c(OC)c(OC)c4)nc4ccccc34)CC2)cc1 | 81.1% | 78.4% | 91.4% | 83.9% | 87% | 56.6% | 55.1% | 80.5% | 85.7% | 62.9%
CCCCCCCCCCCC(c1ccccc1)[N+](C)(C)C (stereo not given) | 15.7% | 21% | 57.3% | 16.9% | 16.4% | -16.5% (active) | 5.04% (active) | 28.2% | 20.5% | -74.7% (active)
CCCCCCN(CCCCCC)c1ccc(/C=C2/SC(=O)N(c3nc(N4CCCC4)nc(N4CCCC4)n3)C2=O)c(C)c1 | 47.2% | 92.5% | 99% | 119% | 57.5% | -3.12% (active) | 53.2% | 54.2% | 63.5% | 82.1%
COC(=O)[C@]12CC[C@@H](C)[C@H](C)[C@@H]1C1=CC[C@@H]3[C@@]4(C)C(C=O)=C[C@@](C)(COS(C)(=O)=O)C4[C@H](O)C[C@@]3(C)[C@]1(C)CC2 (stereo not given in full) | -50.1% (active) | -67.2% (active) | -1.44% (active) | -63.6% (active) | -58.2% (active) | -74.3% (active) | -82.6% (active) | -67.1% (active) | -91.5% (active) | -70.8% (active)
COc1ccc(/C=N\NC(=O)c2cc(-c3ccc(Br)cc3)n(-c3ccc(S(N)(=O)=O)cc3)n2)cc1 | 71.7% | 77.8% | 63.1% | 48% | 38.5% | 46.8% | 18.9% | 52.1% | 66.9% | 62.2%
COc1ccc(-c2nc3c(c(=O)n2C(C)=O)C(c2ccc(Cl)cc2)c2sc4c(Cl)cccc4c2O3)cc1 (stereo not given) | 3.67% (active) | 15.8% | -5.66% (active) | -5.72% (active) | -10.8% (active) | -15.7% (active) | -45.6% (active) | -55% (active) | -50.1% (active) | -62.3% (active)
Cc1ccc(/C=C2\C(=O)N(C)c3ccc(S(=O)(=O)Nc4ccc(C(C)(C)C)cc4)cc32)s1 | 64.1% | 86% | 58.7% | 31.8% | 32.1% | 60% | 43.4% | 33.1% | 40.1% | 70.9%
Cc1c(C(=O)NC(Cc2ccccc2)C(O)C(=O)NCc2ccc(F)cc2)[nH]c2ccccc2c1=O (stereo not given) | 99.8% | 105% | 101% | 99.2% | 104% | 108% | 93.5% | 101% | 104% | 111%
